# Compound activity as filed in PubChem.
# Sampled rows, rich in hits. Any-hit rate of the full collection: about 19%.
# uPA surface inh: cell surface uPA generation inhibition. AID 540303. cell surface uPA generation assay, qHTS. actives 0.31% (n = 330,000). Potency, µM (highest dose often 38.3 µM), for inactives: at the highest dose activity change, negative = inhibition, hits mostly inhibitors; active means well fitted inhibition curve with a large enough effect; inconclusive means small, poorly fitted or top-dose-only effect; inactive means no such curve, though single readings can be large or run the other way; tested in mouse RAW 264.7 cells; further: potency means the concentration at half of the fitted maximal effect; nearly all actives have a fitted effect of over 55% in size
# HT1080-NT tox: kills 2HG-producing HT-1080-NT fibrosarcoma cells. HT-1080-NT fibrosarcoma viability, CellTiter-Glo ATP luminescence, 48 h. Potency, µM (doses to about 46.1 µM), inactives show top-dose activity, negative = less viability, usual class: cytotoxic. actives 1.6% (n = 360,000). AID 686970;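 further: NT is the 2HG producing partner of a matched IDH1 knockdown line; potency means the concentration at half of the fitted maximal effect; 0% = DMSO-treated cells and -100% = media-only wells without cells; nearly all actives have a fitted effect of over 55% in size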
#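 Toxicity toward the 2HG-producing NT line was scored as %Activity, normalised to DMSO and no-cell wells, from CellTiter-Glo luminescence after 48 hours' treatment.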
# IL1B secr inh: blocks inflammasome-driven IL-1 beta release; AID 743279; actives 4.7% (n = 360,000); THP-1 LPS/ATP IL-1B secretion, AlphaLISA, 16 h; active compounds read low; activity change, % at 57.5 µM; in the data active means activity change below about -50%; inconclusive means mostly about -30% to -49%
#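 THP-1 cells pretreated 1 hr with compounds (up to 57.5 uM final), then stimulated with LPS (250 ng/mL final) plus ATP (1.25 mM final); secreted IL-1B measured by AlphaLISA after 16 hr, decreased signal indicating inhibition.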
# HT1080 IDH1KD tx: HT-1080 IDH1 knockdown cell toxicity (counter line); HT-1080 IDH1 knockdown viability, ATP luminescence, 48 h; Potency, µM (top dose mostly 46.1 µM), for inactives: at the highest dose activity, negative = toxicity, most hits filed as cytotoxic; actives 2% (n = 360,000);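 further: potency means the concentration at half of the fitted maximal effect; 0% = DMSO wells and -100% = cell-free medium wells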
#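 Viability of IDH1-knockdown HT-1080 fibrosarcoma cells was assessed by CellTiter-Glo after 48 h at 37 °C with titrated compound; concentration-effect curves were classified by fit quality and response size.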
# DT40 TDP1 no CPT: qHTS for Inhibitors of human tyrosyl-DNA phosphodiesterase 1 (TDP1): qHTS in cells in absence of CPT; DT40 Tdp1-/- hTDP1 cells, no CPT, ATP luminescence, 48 h; Potency, µM (highest dose often 46.2 µM), inactives show top-dose activity change, negative = growth inhibition, usual class: inhibitors; actives 15% (n = 420,000); further: potency means the concentration at half of the fitted maximal effect; nearly all actives have a fitted effect of over 55% in size
#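 A cellular qHTS used chicken DT40 cells lacking endogenous Tdp1 but carrying stably transfected human TDP1. Compounds were applied without camptothecin, and cell growth kinetics were judged by ATP-dependent luminescence after ≥48 hr.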
# TDP1 cell CPT: DT40-hTDP1 cell growth loss with CPT; Potency, µM (top dose mostly 46.2 µM), inactives show top-dose activity change, negative = growth inhibition, usual class: inhibitors; actives 12% (n = 420,000); AID 686979; chicken DT40 Tdp1-/-;hTDP1 cells + 20 nM CPT, ATP luminescence, 48 h; further: potency means the concentration at half of the fitted maximal effect; nearly all actives have a fitted effect of over 55% in size
#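 Cell growth measured by CellTiter-Glo luminescence after a minimum 48 h, 37 C compound exposure with 20 nM CPT in Tdp1-knockout DT40 cells stably expressing hTDP1, seeded 400/well; qHTS titration format.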
# Starred values were filed as active, the others as inactive; ? = inconclusive; nt = no result given. Unless noted, the call rests on the fitted dose curve; in most records, active means well fitted curve in the direction sought with a large enough effect; inconclusive means small, poorly fitted or top-dose-only effect, or another doubt; inactive means no such curve, though single readings can be large; an effect the other way counts as inactive or inconclusive. Unless noted, on the % scale 0 is the no-effect control and ±100 the full control effect.
SMILES,uPA surface inh,HT1080-NT tox,IL1B secr inh,HT1080 IDH1KD tx,DT40 TDP1 no CPT,TDP1 cell CPT
Cc1ccccc1OCCSc1nc(C)c(Cc2ccccc2)c(=O)[nH]1,nt,nt,nt,nt,-20%,?
CCS(=O)(=O)c1c(Nc2ccc(F)c(Cl)c2)sc(C(=O)c2ccccc2)c1N,nt,nt,nt,nt,?,-19%
CCc1nnc(N/N=C/c2ccccc2Cl)n1N,-26%,?,6,16µM*,-12%,-3%
CCCn1c(SCC(O)c2ccccc2)nc2ccccc21 (stereo not drawn),nt,nt,nt,nt,?,-26%
CS(=O)(=O)Nc1cccc(-c2ccc3ncnc(NC4CCNCC4)c3c2)c1,nt,nt,nt,nt,-5%,-1%
CN(CCOc1ccc(Cl)c(Cl)c1)Cc1ccccc1,19%,-2%,0,-3%,-20%,?
CCCc1nc2ccccc2c(=O)n1NC(=O)c1c(O)c2cccc3c2n(c1=O)CCC3,5%,12%,5,2%,16µM*,?
CO[C@H]1C[C@@H]2CC[C@@H](C)[C@@](O)(O2)C(=O)C(=O)N2CCCC[C@H]2C(=O)O[C@H]([C@H](C)C[C@@H]2CC[C@@H](O)[C@H](OC)C2)CC(=O)[C@H](C)/C=C(/C)[C@@H](O)[C@@H](OC)C(=O)[C@H](C)C[C@H](C)C=C/C=C\C=C/1C,nt,nt,nt,nt,?,4µM*
Cn1cccc1C(=O)N1CCC2(CCN(Cc3ccccc3)CC2)CC1,nt,nt,nt,nt,-6%,0%
O=C(CN1CCOCC1)NN=Cc1ccc([N+](=O)[O-])o1,nt,-21%,46,?,?,21µM*
Cc1cc(C)c(NC(=O)c2ccc3c(c2)CCN3S(C)(=O)=O)c(C)c1,13%,2%,0,1%,?,?
CSCCC(NS(=O)(=O)c1ccccc1F)C(=O)NCCCn1nc(C)cc1C (stereo not drawn),-3%,8%,-3,15%,-13%,-12%
C=CCn1c(=NC(=O)c2ccccc2[N+](=O)[O-])sc2cc(S(C)(=O)=O)ccc21,0%,-11%,-2,-6%,21µM*,16µM*
CN1CCN(c2ccc(C(=O)c3ccc(Br)cc3)cc2[N+](=O)[O-])CC1,-6%,-12%,-220*,?,15µM*,?
Cc1ccc(S(=O)(=O)N(CC(=O)Nc2cccnc2)c2cccc(Br)c2)cc1,?,?,-4,?,16µM*,?
COc1ccc(NC(=O)c2c(NC(=O)C(F)(F)F)sc3c2CCCCC3)cc1,nt,nt,nt,nt,18µM*,?
COc1cc(OC)cc(C(=O)N[C@H](C(=O)NC2=NCCS2)C(C)C)c1,7%,4%,4,19%,0%,-29%
Cc1cccc(NC(=O)CSc2nc(=O)n(Cc3cccnc3)c3c2CCC3)c1C,nt,nt,nt,nt,-21%,9%
COc1ccccc1NCC(=O)N/N=C/c1c(O)ccc2ccccc12,?,15µM*,171,10µM*,2.9µM*,5.8µM*
CCCn1c2ccccc2c2nnc(SCCN3CCOCC3)nc21,-6%,-4%,-18,?,?,?
CCCCC[C@@H](C)N1C[C@H](COCc2ccccc2)Oc2cc(N3CCC[C@@H]3COC)ccc2S1(=O)=O,nt,2%,-2,-4%,15µM*,?
COc1ccc(OC)c(S(=O)(=O)N2CCN(c3ncccn3)CC2)c1,-19%,?,-13,0%,15µM*,?
COC(=O)c1ccc(C(NC(=O)c2cccnc2)NC(=O)c2cccnc2)cc1,-1%,-7%,35,12%,3%,9%
O=C(CC1(O)C(=O)Nc2ccccc21)c1ccccc1O (stereo not drawn),-1%,27%,41,17%,-5%,3%
Cc1ccc(C)c(N2CCN(S(=O)(=O)c3cc(Br)cc4c3N(C(=O)C3CC3)CC4)CC2)c1,nt,nt,nt,nt,-5%,3%
